Reference: PubChem BioAssay (NCATS)
“And” between values parts separate entries of the source, which are not always exact repeats. Equal values may be shown once. Results filed as inconclusive are left out. The source made the active and inactive calls. Unless noted, calls follow the shape of the dose curve; as a rule, active = well fitted curve in the direction sought with a large enough effect; inconclusive = small, poorly fitted or top-dose-only effect, or another doubt; inactive = no such curve, though single readings can be large; an effect the other way counts as inactive or inconclusive.

How the values were obtained:
[1] = Cell Viability - BJ (AID 421; calls by dose curve;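 also: potency is read from the fitted curve at half-maximal effect; cells exposed to compound for 40 hours at 37 °C before readout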); conditions: BJ fibroblast viability, qHTS
Summary of the method: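 Cytotoxicity in human BJ foreskin fibroblasts is scored as loss of cellular ATP after a 40-hour exposure, measured by luciferase luminescence. Controls are DMSO and 100 uM tamoxifen.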

[2] = Cellular Toxicity (caspase-3) HepG2 (AID 654); conditions: HepG2 caspase-3 activation, luminescence, 0% = DMSO only, 100% = tamoxifen; series mostly up to 92.2 µM;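 also: cells exposed to compound for 16 hours before reading; 0% = DMSO alone and 100% = caspase signal from 100 µM tamoxifen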
Summary of the method: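 qHTS, HepG2, 1500 cells/well, complete medium; cpd 16 h 37 °C; Caspase-Glo 3/7, 20 min RT; lum. Norm: DMSO vs 100 uM tamoxifen; AC50 Hill fit.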

[3] = Cellular Toxicity (caspase-3) BJ (AID 658); conditions: BJ fibroblasts, luminescence, normalized: DMSO 0%, staurosporine 100%; series mostly up to 91.7 µM;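 also: cells exposed to compound for 16 hours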
Summary of the method: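 Readout: Caspase-Glo 3/7 luminescence increase in BJ cells after 16 hr treatment at 37 °C. Staurosporine and tamoxifen served as positive controls; AC50 values came from Hill modelling of data normalized to DMSO and 10 uM staurosporine.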

[4] = Cellular Toxicity (caspase-3) MRC-5 (AID 659); conditions: MRC-5 cells, luminescence, normalized: DMSO 0%, 10 µM staurosporine 100%; series mostly up to 91.7 µM
Summary of the method: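 Concentration-dependent caspase 3/7 activation is measured in human normal lung fibroblasts (MRC-5) following 16-hour treatment. AC50 values come from standard Hill-equation modeling of luminescence normalized to DMSO and 10 uM staurosporine.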

[5] = Cellular Toxicity (caspase-3) Hek293 (AID 664); conditions: HEK293 caspase-3 activation, DMSO = 0%, 100 µM tamoxifen = 100%; at 92.2 µM (top of the series);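 also: cells exposed to compound for 16 h at 37 °C before readout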
Summary of the method: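 Activation of caspase-3/7 is measured as increased luminescence from cleaved peptide-aminoluciferin substrate in HEK293 cells treated 16 hours at 37 °C. AC50 values come from Hill-equation fits of concentration-response data.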

[6] = Cellular Toxicity (caspase-3) N2a (AID 665); conditions: N2a cells, luminescence, normalized: DMSO 0%, 10 µM staurosporine 100%; series mostly up to 92.2 µM;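 also: compound exposure lasted 16 h at 37 °C before readout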
Summary of the method: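 Plated mouse neuroblastoma N2a cells received titrated compounds for 16 h in complete medium. Caspase activity was then detected with a peptide-aminoluciferin luminescent reagent.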

[7] = Cellular Toxicity (caspase-3) NIH 3T3 (AID 666); conditions: NIH 3T3 caspase-3 activation, apoptosis/toxicity; series mostly up to 92.2 µM;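 also: caspase signal read after 16 h compound exposure; 0% = DMSO basal and 100% = 100 µM tamoxifen stimulation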
Summary of the method: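 Concentration-response qHTS in NIH 3T3 mouse fibroblasts scores caspase-3/7 activation as rising luminescence after 16 hr compound exposure. Signals are scaled between DMSO-only and 100 uM tamoxifen.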

[8] = Cell Viability - LYMP2-001 (AID 921); conditions: LYMP2-001 lymphoblastoid cell viability; series mostly up to 92.2 µM;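 also: 0% = DMSO only and full inhibition = tetraoctylammonium bromide control wells; nearly all actives have a fitted effect of over 70% in size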
Summary of the method: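 Cellular ATP loss read by luciferase luminescence after 24 h compound exposure at 37 C in complete medium. LYMP2-001 lymphoblastoid cells, 2500/well; qHTS concentration-response data fitted with Hill equation for AC50.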

[9] = MultiTox-Fluor Cytotoxicity Assay - LYMP1-001 - Dead Cells (AID 946); conditions: LYMP1-001 lymphoblastoid cells, dead-cell protease fluorescence; series mostly up to 92.2 µM
Summary of the method: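 Seed 2500 LYMP1-001 cells/well, incubate 5 hr at 37 C; add compound, 16 hr at 37 C; add MultiTox-Fluor reagent, 60 min RT; read dead-cell fluorescence Ex/Em=485/520. Normalize to DMSO and 15 uM tetraoctylammonium bromide.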

[10] = MultiTox-Fluor Cytotoxicity Assay - LYMP1-002 - Live Cells (AID 955); conditions: LYMP1-002 lymphoblastoid live-cell protease fluorescence viability; series mostly up to 46.1 µM;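 also: cells exposed to compound for 16 hours; % is scaled to controls: 0 for no effect and ±100 for the full control effect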
Summary of the method: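 Cytotoxicity in the human lymphoblastoid line LYMP1-002 is measured as loss of live-cell protease activity after 16 h treatment in complete culture medium. AC50 is derived from Hill-equation fits of qHTS concentration-response data.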

[11] = MultiTox-Fluor Cytotoxicity Assay - LYMP1-003 - Dead Cells (AID 961); conditions: LYMP1-003 lymphoblastoid cells, dead-cell protease fluorescence; series mostly up to 92.2 µM; also: nearly all actives have a fitted effect of over 70% in size
Summary of the method: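 LYMP1-003 lymphoblastoid, 2500 cells/well, 5 hr settle then 16 hr cpd at 37 C; MultiTox-Fluor reagent 60 min RT; Ex/Em 485/520 dead-cell signal; norm. DMSO = 0%, 15 uM tetraoctylammonium bromide = 100%; Hill AC50.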

[12] = MultiTox-Fluor Cytotoxicity Assay - LYMP1-003 - Live Cells (AID 962); conditions: LYMP1-003 lymphoblastoid cells, MultiTox-Fluor live-cell protease fluorescence; series mostly up to 92.2 µM;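 also: cells exposed to compound for 16 hours at 37 °C; 0% = DMSO only and full loss = 92 µM tetraoctylammonium bromide; cytotoxic hits lower the live-cell protease signal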
Summary of the method: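 Cells plated at 2500 per well and incubated 5 hr; compounds added and incubated 16 hr at 37 C; MultiTox-Fluor reagent added for 60 min at room temperature; fluorescence of liberated AFC measured at 405/510 nm.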

[13] = Cell Viability - LYMP2-021 (AID 974); conditions: LYMP2-021 lymphoblastoid cells viability; series mostly up to 92.2 µM;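 also: compound exposure lasts 24 hours at 37 °C; % is scaled to controls: 0 for no effect and ±100 for the full control effect; nearly all actives have a fitted effect of over 55% in size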
Summary of the method: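 Concentration-response cytotoxicity in a human lymphoblastoid line: 24 hr treatment at 37 C in complete culture medium, tetraoctylammonium bromide as positive control, luminescent ATP quantitation as viability measure.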

[14] = Cell Viability - LYMP2-025 (AID 976); conditions: LYMP2-025 lymphoblastoid cell viability; series mostly up to 92.2 µM;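 also: plate controls were DMSO only for no effect and tetraoctylammonium bromide control for full effect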
Summary of the method: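 In qHTS format, LYMP2-025 lymphoblastoid cells in complete culture medium received compound for 24 hr; ATP-based CellTiter-Glo signal gave viability, with AC50 derived by Hill equation.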

[15] = Cell Viability - LYMP2-006 (AID 978); conditions: LYMP2-006 lymphoblastoid cell viability, qHTS; series mostly up to 92.2 µM; also: % is scaled to controls: 0 for no effect and ±100 for the full control effect; nearly all actives have a fitted effect of over 60% in size
Summary of the method: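 Potency values are Hill-fit AC50s for decreases in intracellular ATP (CellTiter-Glo luminescence). LYMP2-006 lymphoblastoid cells, 2500 per well, were exposed to compound in complete culture medium for 24 hr at 37 C.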

[16] = Cell Viability - LYMP1-002 - Assay at 24 hr (AID 993); conditions: LYMP1-002 lymphoblastoid cells viability; series mostly up to 92.2 µM; also: % is scaled to controls: 0 for no effect and ±100 for the full control effect
Summary of the method: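 qHTS, LYMP1-002 lymphoblastoid, 24 h cpd, 37 C, CellTiter-Glo ATP luminescence; AC50 via Hill eq.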

[17] = Cell Viability - LYMP1-002 - Assay at 40 hr (AID 994); conditions: LYMP1-002 lymphoblastoid cell viability; series mostly up to 92.2 µM;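 also: 0% = DMSO only and full inhibition = 92 µM tetraoctylammonium bromide; nearly all actives have a fitted effect of over 60% in size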
Summary of the method: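 Viability in the human lymphoblastoid line was measured as intracellular ATP via CellTiter-Glo after 40 hr compound exposure. Tetraoctylammonium bromide served as positive control.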

[18] = qHTS Assay for Identification of Small Molecule Inducers of Hypoxia Response (AID 2120; active = well fitted curve in the direction sought with a large enough effect in the signal ratio, with a control signal flat, not every such curve was filed as active; the % refers to the signal ratio; also: 0% is about no effect); conditions: hypoxia response reporter cells, beta-lactamase ratio readout; series mostly up to 104 µM
Summary of the method: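 Induction of beta-lactamase reporter activity was measured in CellSensor HRE-bla ME-180 cells after 17 h compound treatment at 37 degrees C, using CCF4 substrate and the 460nm/530nm emission ratio to derive AC50 values.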

[19] = target: Peroxisome proliferator-activated receptor alpha (Homo sapiens) (UniProt Q07869); test: qHTS assay for small molecule agonists of the peroxisome proliferator-activated receptor alpha (PPARalpha) signaling pathway (AID 651778); conditions: PathHunter PPARalpha complementation, chemiluminescence, 6 h; hits give high values; also: % of control where 0% means no effect
Sequence of Peroxisome proliferator-activated receptor alpha (Homo sapiens) (Q07869 whole entry, looked up): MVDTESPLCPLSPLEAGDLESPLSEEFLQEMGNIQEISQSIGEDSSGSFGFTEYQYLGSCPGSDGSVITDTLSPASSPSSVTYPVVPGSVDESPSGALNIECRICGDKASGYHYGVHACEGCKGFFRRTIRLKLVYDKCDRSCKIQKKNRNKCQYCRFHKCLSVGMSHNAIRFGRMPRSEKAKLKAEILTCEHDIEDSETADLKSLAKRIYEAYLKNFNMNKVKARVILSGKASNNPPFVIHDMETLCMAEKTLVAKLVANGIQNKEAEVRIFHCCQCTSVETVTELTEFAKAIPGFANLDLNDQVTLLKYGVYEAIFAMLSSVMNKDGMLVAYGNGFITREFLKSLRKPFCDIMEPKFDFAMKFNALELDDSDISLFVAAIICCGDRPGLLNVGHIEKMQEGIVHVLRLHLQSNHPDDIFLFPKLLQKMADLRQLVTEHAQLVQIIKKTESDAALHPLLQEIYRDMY
Summary of the method: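 Chemiluminescence from complemented enzyme reported PPARalpha activation in cells after 6 hr of compound treatment at 37 C. The detection reagent was incubated for 60 min at room temperature, and compounds were scored as agonists.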

[20] = qHTS assay for cell viability of the p53RE-bla HCT-116 cell line (AID 743292); conditions: p53RE-bla HCT-116 viability, ATP luminescence, 16 h; series mostly up to 95 µM; also: % is scaled to controls: 0 for no effect and ±100 for the full control effect; nearly all actives have a fitted effect of over 55% in size
Summary of the method: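 Intracellular ATP of p53RE-bla HCT-116 cells measured by luciferase luminescence following 16 h compound incubation at 37 C; DMSO-only wells served as vehicle controls.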

CCCCC(CC)COC(=O)c1ccc(C(=O)OCC(CC)CCCC)c(C(=O)OCC(CC)CCCC)c1 (stereo not given)
inactive: Potency [1] > 92 µM | outcome [2] | outcome [3] | outcome [4] | caspase-3 activation [5] 16.8% | outcome [6] | Potency [7] | Potency [8] | outcome [9] | outcome [10] | Potency [11] | outcome [12] | Potency [13] | Potency [14] | Potency [15] | Potency [16] | Potency [17] | Potency [18] | max response [19] -3.57% | Potency [20]

Clc1ccccc1
inactive: Potency [1] > 92 µM | outcome [2] | outcome [3] | outcome [4] | caspase-3 activation [5] 0.224% | outcome [6] | Potency [7] | Potency [8] | outcome [9] | outcome [10] | Potency [11] | outcome [12] | Potency [13] | Potency [14] | Potency [15] | Potency [16] | Potency [17] | Potency [18] | max response [19] -0.13% | Potency [20]

c1ccc(N=NNc2ccccc2)cc1
inactive: Potency [1] > 92 µM | outcome [2] | outcome [3] | outcome [4] | caspase-3 activation [5] -0.924% | outcome [6] | Potency [7] | Potency [8] | outcome [9] | outcome [10] | Potency [11] | outcome [12] | Potency [13] | Potency [14] | Potency [15] | Potency [16] | Potency [17] | Potency [18] | max response [19] -1.28% and 2.45% | Potency [20]

Cc1ccc(OP(=O)(Oc2ccc(C)cc2)Oc2ccc(C)cc2)cc1
inactive: Potency [1] > 92 µM | outcome [2] | outcome [3] | outcome [4] | caspase-3 activation [5] 2.34% | outcome [6] | Potency [7] | Potency [8] | outcome [9] | outcome [10] | Potency [11] | outcome [12] | Potency [13] | Potency [14] | Potency [15] | Potency [16] | Potency [17] | Potency [18] | max response [19] -4.04% and -0.382% | Potency [20]
